Compounds with a hit are over-represented: about 2.5% of the library has one in this group of screens.
ABCB6 inh MLPCN – inhibitors of human ABC transporter ABCB6; Q9NP58; K562-ABCB6 porphyrin accumulation, flow cytometry, 1 h; active compounds read low; fluorescence ratio to DMSO, % at 10 µM; hit rate 0.19% among 360,000;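 active = fluorescence ratio to DMSO below 75%, the collection mean minus 3 SD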;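 also: signal is porphyrin accumulated inside mitochondria; lower ratio means ABCB6 inhibition with less porphyrin fluorescence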
Target sequence (Q9NP58 whole entry, looked up): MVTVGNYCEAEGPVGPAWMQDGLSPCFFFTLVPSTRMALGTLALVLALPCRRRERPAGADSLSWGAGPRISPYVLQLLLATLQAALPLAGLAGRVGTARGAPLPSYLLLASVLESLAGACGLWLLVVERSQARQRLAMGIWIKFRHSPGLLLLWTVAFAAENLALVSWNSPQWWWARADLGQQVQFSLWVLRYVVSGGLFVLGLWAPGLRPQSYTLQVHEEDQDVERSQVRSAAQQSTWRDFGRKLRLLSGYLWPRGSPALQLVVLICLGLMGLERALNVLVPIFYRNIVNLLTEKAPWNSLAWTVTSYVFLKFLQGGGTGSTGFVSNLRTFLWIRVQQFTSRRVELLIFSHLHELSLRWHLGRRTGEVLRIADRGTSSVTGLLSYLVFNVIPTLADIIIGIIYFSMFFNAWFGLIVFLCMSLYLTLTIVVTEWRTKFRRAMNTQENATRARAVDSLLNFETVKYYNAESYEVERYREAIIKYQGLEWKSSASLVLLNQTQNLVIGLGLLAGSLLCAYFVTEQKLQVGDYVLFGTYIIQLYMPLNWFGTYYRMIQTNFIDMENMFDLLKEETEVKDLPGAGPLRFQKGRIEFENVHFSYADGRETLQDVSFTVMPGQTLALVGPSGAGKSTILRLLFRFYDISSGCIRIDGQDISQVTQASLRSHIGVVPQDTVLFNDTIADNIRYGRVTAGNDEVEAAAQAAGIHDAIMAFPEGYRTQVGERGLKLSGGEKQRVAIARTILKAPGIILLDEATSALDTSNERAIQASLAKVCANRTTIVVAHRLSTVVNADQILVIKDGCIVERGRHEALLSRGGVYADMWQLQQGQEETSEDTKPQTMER
PG9 Ab binder – PG9 antibody binding by small molecule. TR-FRET gp120-PG9 antibody binding. inhibition, % at 6.7 µM. hit rate 0.43% among 360,000. AID 624416; in the data active = inhibition above about 8.5%
rCAG RNA binder – molecules binding r(CAG) RNA repeats | inhibition, % at 3 µM | r(CAG) RNA repeat, TO-PRO-1 dye displacement fluorescence | hit rate 1.3% among 370,000;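 active = inhibition above the plate cutoff, the mean of all test compounds on that plate plus 3 SD, cut at about 35% in these data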;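 also: higher means more dye released from RNA so lower well fluorescence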
Granule exo inh – lytic granule exocytosis inhibition. TALL-104 LAMP-1 surface exposure, flow cytometry; cells stimulated with thapsigargin and PMA. inhibition, % at 10 µM. hit rate 0.66% among 360,000;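 active = inhibition above about 55%, limit read from the data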
Exocytosis CP01 – lytic granule exocytosis inhibition; shares compounds with Granule exo inh; TALL-104 cells, LAMP-1 externalization, flow cytometry; stimulated with PMA plus thapsigargin; inhibition, % at 10 µM; hit rate 11% among 1,500; AID 651954; in the data active = inhibition above about 60%
Numbers stand for hits; – = inactive; · = no result given.

SMILES	ABCB6 inh MLPCN	PG9 Ab binder	rCAG RNA binder	Granule exo inh	Exocytosis CP01
Cc1ccc(-n2c(CCc3ccccc3)nnc2SCC(=O)NCc2ccccc2)cc1C	–	–	–	68	–
CCCCOc1ccc(C(=O)NCC(=O)OCCCOC(=O)CNC(=O)c2ccc(OCCCC)cc2)cc1	–	–	–	–	·
CCOC(=O)c1nnc(-c2ccc(C)cc2)nc1Sc1ccccc1Cl	–	–	–	79	–
O=C1Nc2ccc(Br)cc2/C1=C/C(=O)c1ccccc1	–	–	–	73	83
Cc1ccc(-c2nc(C(=O)NCCCN3CCOCC3)cc3c2[nH]c2ccccc23)cc1	–	–	–	56	–
COc1cc(C(=O)N2CCCC(c3cc(C(=O)NCc4ccc(F)cc4)no3)C2)cc(OC)c1C (configuration not stated)	–	–	–	–	·
O=C1C(=O)N(Cc2cccnc2)C(c2cccc([N+](=O)[O-])c2)/C1=C(\O)c1ccc2c(c1)OCCO2 (configuration not stated)	–	–	–	–	·
CN1CCN(NC(=O)c2ccc(S(=O)(=O)N3CC4(C)CC3CC(C)(C)C4)cc2)CC1 (configuration not stated)	–	–	–	–	·
COc1ccc(CCN(C)C(=O)CSc2ncnc3sccc23)cc1OC	–	–	–	77	–
CCOc1ccc(S(=O)(=O)n2cc(-c3ccc(F)cc3)c(N)n2)cc1	–	–	–	74	–
NC(Cc1ccc(Cl)cc1)c1csc(Nc2ccc(C(=O)c3ccccc3)cc2)n1 (configuration not stated)	–	–	–	58	–
O=C(O)c1cccc(S(=O)(=O)N(Cc2ccccc2)c2ccccc2)c1	–	–	–	–	·
COCCn1c(SCc2cccc(F)c2)nc2cc(C(=O)OC)ccc2c1=O	–	–	–	75	–
COc1cccc(/C=N/NC(=O)C(=O)N/N=C/c2cccc(OC)c2O)c1O	–	–	–	–	·
Cc1ccc(-c2nc3c(c(=O)[nH]c(=O)n3Cc3ccccc3)n2C)o1	–	–	–	98	–
COc1ccc(S(=O)(=O)N(C)C)cc1NC(=O)CCCSc1ccccc1	–	–	–	95	–
COC(=O)[C@]12C[C@H](CC(=O)NCCC(C)C)C(=O)N(Cc3ccco3)C1=C[C@H](C1CCCC1)O[C@@H]2C	·	·	–	·	·
O=C1OC(c2ccccc2)(c2cc(Br)ccc2O)c2ccccc21 (configuration not stated)	–	–	–	103	99
Clc1ccc(-c2noc3c2-c2nc(Cc4cccc5ccccc45)sc2CC3)cc1	–	–	–	74	–
Clc1ccc(OCCCNCc2ccccc2)c2ccccc12	–	–	–	99.4	–
CCCCc1nc2c(C)c(N)cnc2n1Cc1cccc([N+](=O)[O-])c1	–	–	–	–	·
O=C(NCCCn1ccnc1)c1ccc(COc2ccccc2)o1	–	–	–	–	·
Cc1cc(Nc2cccc(Cl)c2)nc(NCc2ccccc2)n1	–	–	–	70	–
CCOC(=O)Nc1nc(-c2ccc(F)cc2F)cs1	–	–	–	65	–
CC(=O)c1c(C)oc2c1cc(O)c1ccccc12	–	–	–	89	–
SMILES	ABCB6 inh MLPCN	PG9 Ab binder	rCAG RNA binder	Granule exo inh	Exocytosis CP01
Cc1ccc(S(=O)(=O)N(CCCc2c(C)nc[nH]c2=O)c2ccccc2)cc1	–	–	–	–	·
O=C1NC(=O)C2(CCCC2c2ccccc2)N1 (configuration not stated)	–	–	–	–	·
CN(C)S(=O)(=O)c1cc(NC(=O)CN2CCN(c3ccccc3O)CC2)ccc1Cl	–	–	–	–	·
CN(C)Cc1c(-c2ccc(Cl)cc2)nc2ccc(Cl)cn12	–	–	–	–	·
O=C1NC(c2ccccc2)=C(c2ccccc2)C1=O	–	–	–	–	·
Oc1ccccc1N1CCN(c2ccc3ccccc3n2)CC1	–	–	–	66	–
CCc1nc2c(OCC(=O)N3CCOCC3)cccn2c1N(C=O)Cc1ccccc1	–	–	–	–	·
COc1ccccc1CNS(=O)(=O)CCNCc1ccco1	–	–	–	–	·
NC(=O)c1ccc(NC(=O)COC(=O)c2n[nH]c3ccccc23)cc1	–	–	–	–	·
O=C(Cn1cnc2ccccc2c1=O)N1CCN(Cc2ccc(F)cc2)CC1	·	·	–	·	·
N#Cc1cccc(CN2CCCN(Cc3ccc(F)cc3)S2(=O)=O)c1	–	–	–	85	–
CN1CCN(C(=O)c2cc(Cl)ccc2NC(=O)c2ccc(Cl)cc2Cl)CC1	–	–	–	–	·
COc1ccc2nc(C)cc(N3CCN(c4ccccc4)CC3)c2c1	–	–	–	65	–
O=C(N[C@@H](Cc1ccccc1)C(=O)O)c1ccc(C(F)(F)F)cc1	–	–	–	84	–
CC(=O)NCc1ccc(S(=O)(=O)NC(C(=O)O)C(C)C)cc1 (configuration not stated)	–	–	–	–	·
C=C1CC2(OC1=O)c1ccccc1CCc1ccccc12	–	–	–	90	–
Cc1ccc(NC(=O)CSc2nccn2C)cc1S(=O)(=O)N1CCOCC1	–	–	–	–	·
CCOC(=O)c1nnc(-c2ccccc2)nc1NCc1ccc(Cl)cc1	–	–	–	–	·
CSc1ccc(CCNC(=O)CN2C(=O)CCSc3ccccc32)cc1	–	–	–	–	·
O=C(CSc1ncnc2c1cnn2CCc1ccccc1)Nc1cccc(C(F)(F)F)c1	–	–	–	83	–
Cc1cn2c(=O)c(C(=O)NCc3ccc4c(c3)OCO4)cnc2s1	–	–	–	59	–
COc1ccc(C(=O)Nc2ccccc2C(=O)NCc2ccco2)cc1OC	–	–	–	–	·
CCOc1ccc(CN2CCN(c3ncnc4scc(-c5ccccc5)c34)CC2)cc1	–	–	–	87	–
CCCCCCCCN1C(=O)[C@H](CC(=O)NCCCOCCCC)C[C@@]2(C(=O)OC)CC(C)(C)CC=C12	·	–	–	60	–
COc1ccc(/C=C2/C(=O)N(Cc3ccccc3)N=C2C)cc1	–	–	–	–	·
SMILES	ABCB6 inh MLPCN	PG9 Ab binder	rCAG RNA binder	Granule exo inh	Exocytosis CP01
COc1ccc(C)cc1NC(=O)NNC(=O)C1CCC(C(C)(C)C)CC1 (configuration not stated)	–	–	–	–	·
CCOc1ccc2[nH]c3c(N4CCN(c5ccccn5)CC4)ncnc3c2c1	–	–	–	88	–
O=C(Nc1ccc(N2CCOCC2)cc1)c1csc([C@@H]2O[C@H](CO)[C@H](O)[C@H](O)[C@H]2O)n1	–	–	–	–	·
COC(=O)c1c(NC(=O)c2ccc(C(=O)c3ccccc3)cc2)sc2c1CC(C)(C)NC2(C)C	–	–	–	67	63
O=C1CC(Cc2ccccc2)C(=O)N1CCc1ccc2c(c1)OCO2 (configuration not stated)	–	–	–	76	–
CCOC(=O)c1sc(NNC(=O)c2ccc(C)cc2)nc1C	–	–	–	–	·
COc1cccc2cc(C(=O)C3=C(O)C(=O)N(CCN4CCOCC4)C3c3ccc(Cl)cc3)oc12 (configuration not stated)	–	–	–	–	·

Bioassay records as filed in PubChem.
